# According to paper PMC8384837, “Expanding the binding specificity for RNA recognition by a PUF domain”:
# Numbering of substitutions follows the chain as printed.
# Legend:
# Experiment in all cases: yeast three-hybrid, YBZ-1, SC-Leu-His + 0.5 mM 3-AT, 4 days
# Settings in all cases: tags: N-Gal4 AD-HA kept; label: inside an RPR1-promoter hybrid RNA with tandem MS2 sites; ssRNA
# PUM1 PUF domain R4-TAQ = PUM1 PUF domain R4-TAQ (Homo sapiens, UniProt Q14671 828-1176, N971T;H972A)
# In short: (§1)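 Pumilio-1 PUF domain libraries, randomized at the three base-contacting residues of each repeat, were co-expressed with matching RNA elements from a centromeric plasmid in strain YBZ-1, which carries a LexA–MS2 coat fusion and a HIS3 reporter. Transformants grew for four days on SC-Leu (input) or on SC-Leu-His + 0.5 mM 3-AT (selection), and the repeat regions were PCR-amplified and Illumina-sequenced. The interaction score is the log change in variant frequency from input to selection. That logarithm is base 2, with a pseudocount of 1 where a variant was absent.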
# PUM1 PUF domain R4-GYP = PUM1 PUF domain R4-GYP (Homo sapiens, UniProt Q14671 828-1176, N971G;H972Y;Q975P)
# In short: as §1
# PUM1 PUF domain R7-KHQ = PUM1 PUF domain R7-KHQ (Homo sapiens, UniProt Q14671 828-1176, S1079K;N1080H;E1083Q)
# In short: as §1
# PUM1 PUF domain R3-WYA = PUM1 PUF domain R3-WYA (Homo sapiens, UniProt Q14671 828-1176, C935W;R936Y;Q939A)
# In short: as §1
# PUM1 PUF domain R3-GPV = PUM1 PUF domain R3-GPV (Homo sapiens, UniProt Q14671 828-1176, C935G;R936P;Q939V)
# In short: as §1
# PUM1 PUF domain R1-RMS = PUM1 PUF domain R1-RMS (Homo sapiens, UniProt Q14671 828-1176, S863R;R864M;Q867S)
# In short: as §1
# PUM1 PUF domain R1-LKR = PUM1 PUF domain R1-LKR (Homo sapiens, UniProt Q14671 828-1176, S863L;R864K;Q867R)
# In short: as §1
# PUM1 PUF domain R1-GPK = PUM1 PUF domain R1-GPK (Homo sapiens, UniProt Q14671 828-1176, S863G;R864P;Q867K)
# In short: as §1
# PUM1 PUF domain R1-KFV = PUM1 PUF domain R1-KFV (Homo sapiens, UniProt Q14671 828-1176, S863K;R864F;Q867V)
# In short: as §1
# PUM1 PUF domain R8-NWH = PUM1 PUF domain R8-NWH (Homo sapiens, UniProt Q14671 828-1176, Y1123W;Q1126H)
# In short: as §1
# PUM1 PUF domain R8-RCR = PUM1 PUF domain R8-RCR (Homo sapiens, UniProt Q14671 828-1176, N1122R;Y1123C;Q1126R)
# In short: as §1
# PUM1 PUF domain R8-RYR = PUM1 PUF domain R8-RYR (Homo sapiens, UniProt Q14671 828-1176, N1122R;Q1126R)
# In short: as §1
# PUM1 PUF domain R6-LYA = target: T1, PUM1 PUF domain R6-LYA (Homo sapiens, UniProt Q14671 828-1176, N1043L;Q1047A)
# T1 sequence: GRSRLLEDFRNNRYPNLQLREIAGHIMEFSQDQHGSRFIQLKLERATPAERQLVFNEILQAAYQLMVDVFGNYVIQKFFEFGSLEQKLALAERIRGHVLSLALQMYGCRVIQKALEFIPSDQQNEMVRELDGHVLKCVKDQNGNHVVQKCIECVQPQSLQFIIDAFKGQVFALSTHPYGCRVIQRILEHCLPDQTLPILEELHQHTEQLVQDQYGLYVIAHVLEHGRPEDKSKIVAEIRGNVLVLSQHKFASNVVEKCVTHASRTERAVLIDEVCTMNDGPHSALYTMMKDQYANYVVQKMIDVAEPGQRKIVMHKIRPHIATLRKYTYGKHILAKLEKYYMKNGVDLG
# In short: as §1
# PUM1 PUF domain R8-DYR = PUM1 PUF domain R8-DYR (Homo sapiens, UniProt Q14671 828-1176, N1122D;Q1126R)
# In short: as §1
# PUM1 PUF domain R3-VRH = PUM1 PUF domain R3-VRH (Homo sapiens, UniProt Q14671 828-1176, C935V;Q939H)
# In short: as §1
# PUM1 PUF domain R3-LWI = PUM1 PUF domain R3-LWI (Homo sapiens, UniProt Q14671 828-1176, C935L;R936W;Q939I)
# In short: as §1
# PUM1 PUF domain R3-SSD = PUM1 PUF domain R3-SSD (Homo sapiens, UniProt Q14671 828-1176, C935S;R936S;Q939D)
# In short: as §1
# PUM1 PUF domain R8-HFL = PUM1 PUF domain R8-HFL (Homo sapiens, UniProt Q14671 828-1176, N1122H;Y1123F;Q1126L)
# In short: as §1
# PUM1 PUF domain R8-KRH = PUM1 PUF domain R8-KRH (Homo sapiens, UniProt Q14671 828-1176, N1122K;Y1123R;Q1126H)
# In short: as §1
# PUM1 PUF domain R6-FWS = target: T2, PUM1 PUF domain R6-FWS (Homo sapiens, UniProt Q14671 828-1176, N1043F;Y1044W;Q1047S)
# T2 sequence: T1 sequence with L216F, Y217W, A220S
# In short: as §1
sequence,measurement,setting,value
GGCUAGAACUAGUGGAUCCCCCGGCGCCCGGCGGCUCGAGCCCGGGUAAGUGUAUAUAGUCUGCAUGCCGCCGGGCGCCAUGCCUGCAGGUCGACUCUAGAAAACAUG,binding signal,PUM1 PUF domain R4-TAQ,3.78 log2 enrichment (interaction score)
same,binding signal,PUM1 PUF domain R4-GYP,7.06 log2 enrichment (interaction score)
GGCUAGAACUAGUGGAUCCCCCGGCGCCCGGCGGCUCGAGCCCGGGUAAGUUUAAAUAGUCUGCAUGCCGCCGGGCGCCAUGCCUGCAGGUCGACUCUAGAAAACAUG,binding signal,PUM1 PUF domain R7-KHQ,2.38 log2 enrichment (interaction score)
GGCUAGAACUAGUGGAUCCCCCGGCGCCCGGCGGCUCGAGCCCGGGUAAGUGUAAUUAGUCUGCAUGCCGCCGGGCGCCAUGCCUGCAGGUCGACUCUAGAAAACAUG,binding signal,PUM1 PUF domain R3-WYA,3.22 log2 enrichment (interaction score)
same,binding signal,PUM1 PUF domain R3-GPV,2.28 log2 enrichment (interaction score)
GGCUAGAACUAGUGGAUCCCCCGGCGCCCGGCGGCUCGAGCCCGGGUAAGUGUAAAUUGUCUGCAUGCCGCCGGGCGCCAUGCCUGCAGGUCGACUCUAGAAAACAUG,binding signal,PUM1 PUF domain R1-RMS,2.07 log2 enrichment (interaction score)
same,binding signal,PUM1 PUF domain R1-LKR,2.22 log2 enrichment (interaction score)
same,binding signal,PUM1 PUF domain R1-GPK,2.87 log2 enrichment (interaction score)
same,binding signal,PUM1 PUF domain R1-KFV,3.92 log2 enrichment (interaction score)
GGCUAGAACUAGUGGAUCCCCCGGCGCCCGGCGGCUCGAGCCCGGGUAAGUGUAAAUAGUCUGCAUGCCGCCGGGCGCCAUGCCUGCAGGUCGACUCUAGAAAACAUG,binding signal,PUM1 PUF domain R8-NWH,2.75 log2 enrichment (interaction score)
same,binding signal,PUM1 PUF domain R4-TAQ,0.74 log2 enrichment (interaction score)
same,binding signal,PUM1 PUF domain R8-RCR,1.34 log2 enrichment (interaction score)
same,binding signal,PUM1 PUF domain R3-GPV,2.08 log2 enrichment (interaction score)
same,binding signal,PUM1 PUF domain R8-RYR,6.26 log2 enrichment (interaction score)
same,binding signal,PUM1 PUF domain R6-LYA,2.58 log2 enrichment (interaction score)
same,binding signal,PUM1 PUF domain R8-DYR,0.87 log2 enrichment (interaction score)
same,binding signal,PUM1 PUF domain R4-GYP,5.1 log2 enrichment (interaction score)
same,binding signal,PUM1 PUF domain R3-VRH,4.55 log2 enrichment (interaction score)
GGCUAGAACUAGUGGAUCCCCCGGCGCCCGGCGGCUCGAGCCCGGGUAAGUGUAAAUGGUCUGCAUGCCGCCGGGCGCCAUGCCUGCAGGUCGACUCUAGAAAACAUG,binding signal,PUM1 PUF domain R1-GPK,0.78 log2 enrichment (interaction score)
GGCUAGAACUAGUGGAUCCCCCGGCGCCCGGCGGCUCGAGCCCGGGUAAGUGUAAAUCGUCUGCAUGCCGCCGGGCGCCAUGCCUGCAGGUCGACUCUAGAAAACAUG,binding signal,PUM1 PUF domain R1-RMS,3.18 log2 enrichment (interaction score)
same,binding signal,PUM1 PUF domain R1-LKR,3.44 log2 enrichment (interaction score)
same,binding signal,PUM1 PUF domain R1-GPK,4.33 log2 enrichment (interaction score)
GGCUAGAACUAGUGGAUCCCCCGGCGCCCGGCGGCUCGAGCCCGGGUAAGUGUAAGUAGUCUGCAUGCCGCCGGGCGCCAUGCCUGCAGGUCGACUCUAGAAAACAUG,binding signal,PUM1 PUF domain R3-LWI,3.8 log2 enrichment (interaction score)
same,binding signal,PUM1 PUF domain R3-SSD,2.19 log2 enrichment (interaction score)
GGCUAGAACUAGUGGAUCCCCCGGCGCCCGGCGGCUCGAGCCCGGGUAAGUCUAAAUAGUCUGCAUGCCGCCGGGCGCCAUGCCUGCAGGUCGACUCUAGAAAACAUG,binding signal,PUM1 PUF domain R7-KHQ,4.15 log2 enrichment (interaction score)
GGCUAGAACUAGUGGAUCCCCCGGCGCCCGGCGGCUCGAGCCCGGGUAAGUGUACAUAGUCUGCAUGCCGCCGGGCGCCAUGCCUGCAGGUCGACUCUAGAAAACAUG,binding signal,PUM1 PUF domain R4-GYP,5.39 log2 enrichment (interaction score)
GGCUAGAACUAGUGGAUCCCCCGGCGCCCGGCGGCUCGAGCCCGGGUAAGCGUAAAUAGUCUGCAUGCCGCCGGGCGCCAUGCCUGCAGGUCGACUCUAGAAAACAUG,binding signal,PUM1 PUF domain R8-RCR,3.19 log2 enrichment (interaction score)
same,binding signal,PUM1 PUF domain R8-RYR,7.21 log2 enrichment (interaction score)
same,binding signal,PUM1 PUF domain R8-HFL,2.79 log2 enrichment (interaction score)
same,binding signal,PUM1 PUF domain R8-DYR,3.04 log2 enrichment (interaction score)
same,binding signal,PUM1 PUF domain R8-KRH,2.93 log2 enrichment (interaction score)
GGCUAGAACUAGUGGAUCCCCCGGCGCCCGGCGGCUCGAGCCCGGGUAAGUGAAAAUAGUCUGCAUGCCGCCGGGCGCCAUGCCUGCAGGUCGACUCUAGAAAACAUG,binding signal,PUM1 PUF domain R6-FWS,4.06 log2 enrichment (interaction score)
same,binding signal,PUM1 PUF domain R6-LYA,1.91 log2 enrichment (interaction score)
